The text below walks through data of PubChem BioAssay (Tox21).

Records with an inconclusive call do not appear. Calls of active or inactive are those of the source. Unless noted, calls follow the shape of the dose curve; as a rule, active = well fitted curve in the direction sought with a large enough effect in the repeat runs; inconclusive = weak or mixed curves; inactive = no such curve, though single readings can be large; an effect the other way counts as inactive or inconclusive.

The nature of assay [1]: qHTS assay to identify small molecule antagonists of the sonic hedgehog signaling (Shh) pathway (AID 1259369; calls by dose curve; also: nearly all actives have a fitted effect of over 45% in size). Summed up: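 3T3Gli1-Luc, conditioned-medium-stimulated, 24hr cpd, 37C/5% CO2; Gli1-driven firefly Luc luminescence after 30min RT with luciferase reagent. Cells plated 4hr before cpd.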
(In general: In qHTS, concentration-response curves come from the screen itself.)

Assay [2] deals with Estrogen receptor beta (Homo sapiens) (UniProt Q92731). Nature of the assay: qHTS assay to identify small molecule agonists of the estrogen receptor beta (ER-beta) signaling pathway (AID 1259377; active = well fitted activation curve with a large enough effect in the signal ratio in the repeat runs, not every such curve was filed as active; the % refers to the signal ratio). Summed up:
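HEK293T ER-beta-UAS-bla; 2% charcoal-stripped FBS; cells pre-incubated 6 hr, compound 16 hr, 37C/5% CO2; LiveBLAzer B/G FRET substrate 2 h RT; fluorescence intensity read.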

For assay [3] the target is unchanged. Nature of the assay: qHTS assay to identify small molecule antagonists of the estrogen receptor beta (ER-beta) signaling pathway (AID 1259378; active = well fitted inhibition curve with a large enough effect in the signal ratio in the repeat runs, not every such curve was filed as active; the % refers to the signal ratio). In short, it runs like this:
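ER-beta-UAS-bla HEK293T cells in 2% charcoal-stripped FBS medium treated with compound plus 1nM final 17-beta-estradiol for 16 hr at 37C. Beta-lactamase reporter read by FRET substrate fluorescence after 2 hours at room temperature.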

The nature of assay [4]: qHTS assay to identify small molecule agonists of the androgen receptor (AR) signaling pathway in the presence of an antagonist - cell viability counter screen (AID 1259379).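 Also: MDA-kb2 human breast cancer cells carrying an MMTV luciferase reporter; series mostly up to about 92 µM; nearly all actives have a fitted effect of over 25% in size.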 In short, it runs like this:
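Cells: MDA-kb2 (MMTV-luc, AR and GR elements), 3,000/well, 5 hr settle. Added: nilutamide 3.0uM final, then compounds (15 conc.). Incubation: 16 hr, 37C, no CO2. Read-out: CellTiter-Fluor, 1 hr, fluorescence.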

Assay [5] can be described thus: qHTS assay to identify small molecule agonists of the estrogen receptor beta (ER-beta) signaling pathway - cell viability counter screen (AID 1259380). Also: nearly all actives have a fitted effect of over 30% in size. In short, it runs like this: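 HEK293T ER-beta-UAS-bla; 2% CS-FBS; 6 hr pre-plate, 16 hr cpd at 37C/5% CO2; LiveBLAzer read first, then CellTiter-Glo 30 min RT, luminescence.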
Assay [6] is described as follows: qHTS assay to identify small molecule antagonists of the estrogen receptor beta (ER-beta) signaling pathway - cell viability counter screen (AID 1259382). Also: series mostly up to about 92 µM; nearly all actives have a fitted effect of over 55% in size. Summed up:
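Cells: ER-beta-UAS-bla HEK293T, 2,000/well, 2% CS-FBS, 6 hr settle. Cpd + E2 (1nM final), 16 hr, 37C/5% CO2. Bla FRET substrate 2 hr RT, then CellTiter-Glo 30 min RT, luminescence.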

Assay [7] can be described thus: qHTS assay to identify small molecule agonists of the estrogen receptor alpha (ER-alpha) signaling pathway in the presence of an antagonist - cell viability counter screen (AID 1259386).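 Also: series mostly up to about 92 µM; cells exposed to compounds for 22 h at 37 °C before the viability read; nearly all actives have a fitted effect of over 30% in size.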 In short, it runs like this: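 VM7Luc4E2, stripped-serum pre-culture 5 d; 24hr plating; +ICI-182,780 10.0nM final; cpds 15 conc, 22hr, 37C/5% CO2; CellTiter-Fluor added at 21hr, fluorescence 1hr later.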

Assay [8] addresses Progesterone receptor (Homo sapiens) (UniProt P06401). The experiment in a line: qHTS assay to identify small molecule agonists of the progesterone receptor (PR) signaling pathway (AID 1346784; calls by dose curve; also: nearly all actives have a fitted effect of over 30% in size). In short, it runs like this: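 Beta-lactamase reporter read-out: after 16 hr compound treatment at 37C and a further 2 hr at room temperature with LiveBLAzer B/G FRET substrate, fluorescence was measured in PR-UAS-bla HEK 293T cells grown in 2% charcoal-stripped serum.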

Assay [9] shares this target. The experiment in a line: qHTS assay to identify small molecule antagonists of the progesterone receptor (PR) signaling pathway (AID 1346795; active = well fitted inhibition curve with a large enough effect in the signal ratio in the repeat runs, not every such curve was filed as active; the % refers to the signal ratio; also: potency is read from the fitted curve at half-maximal effect). Summed up:
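Read-out is fluorescence from the LiveBLAzer B/G FRET substrate, cleaved by a UAS-controlled beta-lactamase in PR-UAS-bla HEK293T cells after 16 hr exposure to compound plus 1 nM promegestone (final), followed by 2 hr at room temperature.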

The nature of assay [10]: qHTS assay to identify small molecule antagonists of the progesterone receptor (PR) signaling pathway - cell viability counter screen (AID 1346798).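 Also: HEK293T PR-UAS-bla cells stimulated with the agonist R5020; series mostly up to about 92 µM; nearly all actives have a fitted effect of over 50% in size.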 Summed up:
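HEK293T PR-UAS-bla, 2% charcoal-stripped FBS; 4 hr pre-plate; cpd + R5020, 16 h 37C; LiveBLAzer read first; then CellTiter-Glo 30 min RT, luminescence.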

A short description of assay [11]: qHTS assay to identify small molecule agonists of the progesterone receptor (PR) signaling pathway - cell viability counter screen (AID 1346799; calls by dose curve; also: nearly all actives have a fitted effect of over 45% in size). Summed up: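 Luminescence from CellTiter-Glo, added after the beta-lactamase FRET read in the same wells, gave cytotoxicity in PR-UAS-bla HEK293T cells treated with compounds for 16 hr at 37C.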
Assay [12] can be described thus: qHTS assay to identify small molecule antagonists of the TGF-beta/Smad signaling pathway - cell viability counter screen (AID 1346824). Also: nearly all actives have a fitted effect of over 50% in size. Summed up: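 SBE-bla HEK 293T cells, incubated overnight, then compound plus 0.25 ng/mL TGF-beta1 (stock added) for 5 hr at 37 C. Viability was read in the same wells by CellTiter-Glo luminescence after 30 min at room temperature.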

Assay [13] can be described thus: qHTS assay to identify small molecule agonists of the TGF-beta/Smad signaling pathway - cell viability counter screen (AID 1346829). Also: top concentration of the series differs between compounds; nearly all actives have a fitted effect of over 45% in size. In short, it runs like this: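 Tox21 qHTS format: SBE-bla HEK 293T cells treated with DMSO-dissolved compounds for 5 hr; CellTiter-Glo luminescence after 30 min at room temperature.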
Assay [14] in a line: qHTS assay to identify small molecule agonists of the TGF-beta/Smad signaling pathway (AID 1346859; active = well fitted activation curve with a large enough effect in the signal ratio in the repeat runs, not every such curve was filed as active; the % refers to the signal ratio; also: series mostly up to about 77 µM). Summed up: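 SBE-bla HEK 293T, 4,000 cells/well, plated o/n; cpd in DMSO, 5 hr, 37 C/5% CO2; B/G FRET substrate 2 hr RT; ex 405, em 460/530 nm.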
For assay [15], the target named is Thyrotropin-releasing hormone receptor (Homo sapiens) (UniProt P34981). Nature of the assay: qHTS assay to identify small molecule antagonists of the thyrotropin-releasing hormone receptor (TRHR) signaling pathway (AID 1346877; active = well fitted inhibition curve with a large enough effect in the repeat runs, not every such curve was filed as active; also: series mostly up to about 51 µM). In short, it runs like this: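 Intracellular calcium fluorescence, read kinetically every second over 3 min, reports TRH-evoked signalling in HEK293 cells carrying TRHR. Test compounds were added 5 min ahead of a 1 nM TRH challenge.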
Thyrotropin-releasing hormone receptor (Homo sapiens), sequence (P34981 whole entry, looked up): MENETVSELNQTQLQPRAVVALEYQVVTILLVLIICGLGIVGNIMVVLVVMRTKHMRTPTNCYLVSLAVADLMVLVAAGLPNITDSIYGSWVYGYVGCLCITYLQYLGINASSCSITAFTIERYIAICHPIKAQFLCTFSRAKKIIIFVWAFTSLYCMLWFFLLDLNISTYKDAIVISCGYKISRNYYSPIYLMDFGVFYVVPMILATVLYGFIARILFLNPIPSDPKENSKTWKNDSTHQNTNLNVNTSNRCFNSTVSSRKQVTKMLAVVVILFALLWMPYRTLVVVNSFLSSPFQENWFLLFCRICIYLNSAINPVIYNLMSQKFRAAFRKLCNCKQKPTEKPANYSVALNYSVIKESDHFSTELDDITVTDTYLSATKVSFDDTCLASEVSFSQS

The target of assay [16] is Estrogen receptor (Homo sapiens) (UniProt P03372). Nature of the assay: qHTS assay to identify small molecule agonists of the estrogen receptor alpha (ER-alpha) signaling pathway in the presence of an antagonist (AID 1259383; calls by dose curve; also: top concentration of the series differs between compounds; nearly all actives have a fitted effect of over 15% in size). Summed up: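 VM7Luc4E2, endog. ER-alpha + 4×ERE-luc; charcoal-stripped FBS, phenol red-free, 5 d; 24hr plating; +10.0nM ICI-182,780 (final); cpds 15 conc, 22hr, 37C/5% CO2; ONE-Glo luminescence.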
Estrogen receptor (Homo sapiens), sequence (P03372 whole entry, looked up): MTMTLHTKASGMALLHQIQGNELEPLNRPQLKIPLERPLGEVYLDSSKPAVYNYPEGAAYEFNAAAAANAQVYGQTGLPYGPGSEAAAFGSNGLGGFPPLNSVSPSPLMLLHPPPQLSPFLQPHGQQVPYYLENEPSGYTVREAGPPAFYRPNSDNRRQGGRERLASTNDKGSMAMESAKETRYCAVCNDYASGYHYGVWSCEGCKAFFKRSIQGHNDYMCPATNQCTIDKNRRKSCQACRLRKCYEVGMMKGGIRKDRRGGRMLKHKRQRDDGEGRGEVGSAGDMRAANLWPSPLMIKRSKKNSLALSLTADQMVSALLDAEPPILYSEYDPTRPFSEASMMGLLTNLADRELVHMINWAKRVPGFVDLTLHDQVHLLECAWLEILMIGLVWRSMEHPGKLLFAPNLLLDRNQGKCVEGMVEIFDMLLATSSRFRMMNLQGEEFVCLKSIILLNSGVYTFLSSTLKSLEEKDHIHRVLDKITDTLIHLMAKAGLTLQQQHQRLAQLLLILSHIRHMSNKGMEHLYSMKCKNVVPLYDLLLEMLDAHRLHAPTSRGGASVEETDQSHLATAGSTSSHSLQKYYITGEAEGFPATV

A short description of assay [17]: qHTS assay to identify small molecule agonists or antagonists of the thyroid stimulating hormone receptor (TSHR) signaling pathway - wild type cell line counter screen (AID 1259384; calls by dose curve). In short, it runs like this: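 Wild-type Hek293 cells, 800/well, 18 h at 37C, then compound with Ro20-1724 for 30 min RT. cAMP by HTRF (cAMP-d2/anti-cAMP cryptate), 1 h RT, fluorescence read. 15 concentrations, triplicates.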

The target in assay [18] is Thyrotropin receptor (Homo sapiens) (UniProt P16473). The experiment in a line: qHTS assay to identify small molecule antagonists of the thyroid stimulating hormone receptor (TSHR) signaling pathway (AID 1259385; calls by dose curve; also: nearly all actives have a fitted effect of over 20% in size). In short, it runs like this:
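TSHR-HEK293 cells (800/well) plated 18 h, then compounds with Ro20-1724 and TSH at 1.5 ng/mL final, 30 min at room temperature. cAMP quantified by HTRF (cAMP-d2/anti-cAMP-cryptate, 1 h); 15 concentrations in triplicate.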

Progesterone receptor (Homo sapiens), sequence (P06401 whole entry, looked up): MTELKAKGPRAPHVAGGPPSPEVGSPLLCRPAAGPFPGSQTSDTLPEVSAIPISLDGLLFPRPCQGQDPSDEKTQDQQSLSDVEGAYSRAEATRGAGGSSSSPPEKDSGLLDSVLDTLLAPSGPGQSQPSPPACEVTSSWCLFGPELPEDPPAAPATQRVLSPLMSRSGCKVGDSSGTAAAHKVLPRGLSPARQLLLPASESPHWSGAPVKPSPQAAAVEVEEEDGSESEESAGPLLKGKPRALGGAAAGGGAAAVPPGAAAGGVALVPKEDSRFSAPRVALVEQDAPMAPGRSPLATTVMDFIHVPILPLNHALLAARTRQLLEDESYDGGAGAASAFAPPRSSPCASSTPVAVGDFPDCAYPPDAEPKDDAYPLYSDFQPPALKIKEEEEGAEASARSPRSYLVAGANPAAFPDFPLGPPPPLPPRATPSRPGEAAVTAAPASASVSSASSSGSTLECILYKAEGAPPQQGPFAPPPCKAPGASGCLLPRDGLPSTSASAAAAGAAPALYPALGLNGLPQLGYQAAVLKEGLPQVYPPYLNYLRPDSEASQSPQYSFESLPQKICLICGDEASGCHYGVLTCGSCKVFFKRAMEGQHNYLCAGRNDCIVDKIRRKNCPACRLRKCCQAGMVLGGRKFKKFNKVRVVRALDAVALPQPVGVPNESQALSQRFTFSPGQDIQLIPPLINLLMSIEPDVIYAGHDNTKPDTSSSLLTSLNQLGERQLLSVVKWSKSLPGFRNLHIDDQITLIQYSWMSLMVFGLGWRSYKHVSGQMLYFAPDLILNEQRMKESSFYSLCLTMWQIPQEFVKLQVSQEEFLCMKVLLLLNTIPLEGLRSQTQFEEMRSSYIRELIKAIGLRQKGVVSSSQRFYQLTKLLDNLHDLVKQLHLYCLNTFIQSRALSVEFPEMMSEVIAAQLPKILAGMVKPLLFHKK
Estrogen receptor beta (Homo sapiens), sequence (Q92731 whole entry, looked up): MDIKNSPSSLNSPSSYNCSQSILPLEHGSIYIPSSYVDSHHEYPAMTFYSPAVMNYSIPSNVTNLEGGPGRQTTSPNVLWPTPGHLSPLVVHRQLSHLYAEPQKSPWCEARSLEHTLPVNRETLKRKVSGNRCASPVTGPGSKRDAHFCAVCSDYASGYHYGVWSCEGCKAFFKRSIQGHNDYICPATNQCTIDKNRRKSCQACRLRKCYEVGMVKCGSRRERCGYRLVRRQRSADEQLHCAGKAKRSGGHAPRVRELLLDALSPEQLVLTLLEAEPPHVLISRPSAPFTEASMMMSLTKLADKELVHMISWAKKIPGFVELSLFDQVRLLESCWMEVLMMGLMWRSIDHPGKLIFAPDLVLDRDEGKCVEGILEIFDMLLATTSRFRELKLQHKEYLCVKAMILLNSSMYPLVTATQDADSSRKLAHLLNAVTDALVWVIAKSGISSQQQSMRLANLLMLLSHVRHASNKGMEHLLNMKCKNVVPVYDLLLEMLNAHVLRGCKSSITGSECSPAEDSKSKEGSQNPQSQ
Thyrotropin receptor (Homo sapiens), sequence (P16473 whole entry, looked up): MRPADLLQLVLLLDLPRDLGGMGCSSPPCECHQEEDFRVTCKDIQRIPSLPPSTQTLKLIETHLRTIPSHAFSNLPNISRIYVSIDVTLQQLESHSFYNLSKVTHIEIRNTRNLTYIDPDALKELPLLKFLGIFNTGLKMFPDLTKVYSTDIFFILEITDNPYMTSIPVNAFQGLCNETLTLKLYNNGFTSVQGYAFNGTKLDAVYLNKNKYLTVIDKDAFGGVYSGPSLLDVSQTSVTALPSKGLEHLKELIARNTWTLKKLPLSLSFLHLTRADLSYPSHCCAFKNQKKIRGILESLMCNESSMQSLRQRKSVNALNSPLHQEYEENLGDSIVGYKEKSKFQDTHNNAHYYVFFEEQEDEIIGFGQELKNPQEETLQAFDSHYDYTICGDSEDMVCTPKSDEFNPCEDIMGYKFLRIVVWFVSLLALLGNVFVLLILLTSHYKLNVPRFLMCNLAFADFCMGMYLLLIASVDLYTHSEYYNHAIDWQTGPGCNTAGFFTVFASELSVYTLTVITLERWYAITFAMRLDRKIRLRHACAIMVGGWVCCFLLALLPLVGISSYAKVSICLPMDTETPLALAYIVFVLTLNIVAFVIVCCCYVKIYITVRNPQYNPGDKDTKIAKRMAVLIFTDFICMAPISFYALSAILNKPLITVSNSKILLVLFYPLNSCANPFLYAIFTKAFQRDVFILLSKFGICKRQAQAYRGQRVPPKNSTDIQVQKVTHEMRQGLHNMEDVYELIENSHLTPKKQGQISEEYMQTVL

Consider `CCOC(C)OCC`, for which the Potency entry in assay [1], in assay [2], in [3], in [4], in [5] and in [6] was “inactive” throughout. The Potency entry in assay [7], in [8], in assay [9], in assay [10] and in assay [11] was “inactive” each time. The call in assay [12], in assay [13], in assay [14] and in assay [15] was inactive.
`COc1cc(CNC(=O)CCCC/C=C/C(C)C)ccc1O`: the Potency entry in [4], in [6], in assay [16], in assay [18], in [7] and in assay [8] was “inactive” throughout. The compound was classed as inactive in [17], in assay [12], in assay [13], in [14] and in assay [15]. The Potency in [9] is 53 µM (active).
In the case of `CC(C)Oc1ccccc1O`, the Potency entry in assay [1], in [6], in assay [16], in [18], in [7] and in [8] was “inactive” throughout. Also, the Potency result in [9] and in assay [10] was “inactive” each time. Moreover, the compound was classed as inactive in assay [17], in assay [13], in assay [14] and in [15].
Turning to `Cc1ccc(Cl)c(OCC(O)CNC(C)(C)C)c1` (configuration not stated), the Potency entry in [1], in [2], in assay [3], in assay [4], in assay [6] and in assay [16] was “inactive” each time. Further, the Potency entry in assay [7], in assay [8], in assay [9] and in [10] was “inactive” each time. Further, the call in assay [12], in [13], in assay [14] and in [15] was inactive.
On to `C=CC(O)CCCCC` (configuration not stated), for which the Potency result in assay [1], in assay [5], in assay [6], in [18], in assay [7] and in [8] was “inactive” each time. For the same compound, the Potency entry in assay [9], in assay [10] and in assay [11] was “inactive” in each case. Moreover, the compound was called inactive in assay [17], in assay [12], in assay [13], in [14] and in assay [15].
Take `Cc1ccc2ccccc2c1[N+](=O)[O-]`: the Potency entry in assay [2], in assay [3], in [4], in assay [5], in assay [6] and in assay [16] was “inactive” throughout. Besides, the Potency entry in assay [18], in assay [7], in assay [8], in [9], in assay [10] and in assay [11] was “inactive” in each case. Besides, the call in assay [17], in [12], in assay [14] and in assay [15] was inactive.
For the compound `O=C(O)c1ccccc1-n1cc(C(=O)O)c(=O)c2cc(Nc3c(F)cc(F)cc3Cl)c(Cl)cc21`, the Potency result in assay [1], in assay [2], in assay [3], in assay [5], in [6] and in assay [16] was “inactive” in each case. For the same compound, the Potency result in assay [18], in [7], in [8], in assay [9] and in assay [10] was “inactive” each time. Besides, the outcome in [17], in assay [12] and in assay [14] was inactive.
For `Cc1ccc(S(=O)(=O)NC(=O)NC2CCCC2)cc1`, the Potency result in assay [4], in assay [6], in [18], in assay [7], in assay [8] and in assay [9] was “inactive” in each case. Further, the Potency entry in assay [10] is “inactive”. Also, the outcome in [17], in assay [12], in assay [13], in [14] and in [15] was inactive.
For `C=CC(=O)NC(C)(C)C`, the Potency entry in [4], in assay [6], in assay [16], in [18], in assay [7] and in [8] was “inactive” throughout. Moreover, the Potency entry in [9] and in assay [10] was “inactive” each time. For the same compound, the compound was classed as inactive in assay [17], in [12], in assay [13], in [14] and in assay [15].
